# Mac1 fbg inh: inhibitors of CD11b/CD18 adhesion to fibrinogen, primary screen, K562 cells, luminescence | Integrin beta-2 (Homo sapiens) + Integrin alpha-M (Homo sapiens), P05107+P11215 | ATPlite luminescence; Mn2+ added to activate the integrin | inhibition, % at 10 µM | hit rate 0.54% among 93,000;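 active = primary inhibition of 50% or more at 10 µM, then 40% or more on retest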
# Target sequence (P05107 whole entry, looked up, other chains not shown): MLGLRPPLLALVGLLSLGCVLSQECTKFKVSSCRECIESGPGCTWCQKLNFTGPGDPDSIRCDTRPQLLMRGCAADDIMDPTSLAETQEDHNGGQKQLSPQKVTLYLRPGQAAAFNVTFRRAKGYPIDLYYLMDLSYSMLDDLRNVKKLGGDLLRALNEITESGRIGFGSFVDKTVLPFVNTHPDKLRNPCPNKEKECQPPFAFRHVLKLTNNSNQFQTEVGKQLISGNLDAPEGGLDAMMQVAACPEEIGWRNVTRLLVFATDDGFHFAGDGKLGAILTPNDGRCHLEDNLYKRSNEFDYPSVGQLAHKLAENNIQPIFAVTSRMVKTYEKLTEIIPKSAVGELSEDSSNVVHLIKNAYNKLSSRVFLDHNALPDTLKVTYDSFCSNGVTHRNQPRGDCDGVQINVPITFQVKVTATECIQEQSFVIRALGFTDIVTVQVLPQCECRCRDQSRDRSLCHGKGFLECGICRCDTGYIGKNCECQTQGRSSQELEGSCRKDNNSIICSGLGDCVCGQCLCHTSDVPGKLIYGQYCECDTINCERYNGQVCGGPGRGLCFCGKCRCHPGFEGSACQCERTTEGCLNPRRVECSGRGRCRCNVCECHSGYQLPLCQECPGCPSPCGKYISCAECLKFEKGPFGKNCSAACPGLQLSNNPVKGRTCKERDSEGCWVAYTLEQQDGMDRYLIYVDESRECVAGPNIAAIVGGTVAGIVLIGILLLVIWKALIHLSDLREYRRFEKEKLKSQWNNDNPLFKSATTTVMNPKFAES
# Cav32 inh: Cav3.2 calcium influx blockers – cell-based, Fluo-4 calcium fluorescence, FDSS, MLSMR library, primary screen. Voltage-dependent T-type calcium channel subunit alpha-1H (Homo sapiens), O95180. Cav3.2-expressing cells; active compounds read low. B-score at 10 µM. hit rate 4% among 100,000;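 active = single-dose well whose peak fluorescence ratio is a statistical outlier from its plate by either plate-standardised score or position-corrected B-score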
# Pyk2 oligo antag: antagonists of Pyk2 self-association, primary screen, Q293 cells, FERM NanoBiT luminescence, HTS | Protein-tyrosine kinase 2-beta (Homo sapiens), Q14289 | active compounds read low | z-score (the deposit names both 25 µM and 10 µM) | hit rate 0.83% among 99,000 | AID 1347419, 2020;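 active = Z-score of -3 or lower, scaled per plate to the spread of control and sample wells; inactive = z-score above -3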;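 note: negative z-score means lost luminescence so less FERM oligomerization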
# Mac1 fbg enh: enhancers of CD11b/CD18 adhesion to fibrinogen, primary screen, K562 cells, luminescence | Integrin beta-2 (Homo sapiens) + Integrin alpha-M (Homo sapiens), P05107+P11215 | ATPlite luminescence | activation, % at 10 µM | hit rate 0.07% among 93,000 | AID 1499, 2009;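 active = 10 µM primary screen giving 50% or more activity, confirmed by 40% or more on retest at that dose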
# Ec RNAP inh: E. coli RNAP inhibitors, biochemical; DNA-directed RNA polymerase subunit beta (Escherichia coli (strain K12)), P0A8V2; E. coli RNA polymerase, fluorescence transcription assay; inhibition, %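 (tested at 10 µM)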; hit rate 0.2% among 62,000; AID 559, 2006; in the data active = inhibition above about 20%;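 note: 0% = enzyme without compound and 100% = no enzyme blank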
# An asterisk follows results filed as active; . = no result shown. Hits are enriched below; roughly 4.2% of the tested compounds scored in any of these assays.
SMILES,Mac1 fbg inh,Cav32 inh,Pyk2 oligo antag,Mac1 fbg enh,Ec RNAP inh
COc1ccc(OC)c2c1C(=O)c1ccccc1C2=O,-12.2,-8.93*,.,-0.4,.
Cc1ccc(Cl)cc1N1CCN(S(=O)(=O)c2ccc3c(c2)OCCO3)CC1,13.2,-5.22*,-4.2*,1.5,7.3
CCc1nnc(NC(=O)CN2CCC(O)(c3ccccc3OC)CC2)s1,-0.3,0.254,0.71,-6.3,2.9
O=C(O)c1ccc2c(c1)C(=O)N(N1C(=O)c3ccccc3C1=O)C2=O,.,.,0.16,.,.
CCCCNC(=O)CC(=O)Nc1ccccc1C(=O)O,7.8,0.147,-0.5,-1.8,5.9
COC(=O)CSC1=C(C#N)C(c2ccc(F)cc2)CC(=O)N1 (configuration not stated),4.5,-0.0954,.,-1.3,20.7*
COc1cc(CNCc2ccncc2)cc(Br)c1OCc1ccccc1F,62.4*,-1.41,0.43,-7.0,.
CC1CCc2cc(F)ccc2N1C(=O)CSc1nnc2c3cc(F)ccc3n(C)c2n1 (configuration not stated),-5.8,.,.,-1.5,.
Cc1cc(Br)ccc1NCc1ccccn1,.,-0.116,0.29,.,.
COC(=O)c1ccc(COC(=O)CCc2nc(-c3ccccc3)c(-c3ccccc3)o2)cc1,-25.6,-5.22*,0.13,1.6,.
CCOC(=O)Nc1ccc(=O)n(Cc2c(Cl)cccc2Cl)c1,.,-0.00933,0.32,.,.
CCN(CC)S(=O)(=O)c1ccc(NC(=O)CN(c2ccc(OC)cc2OC)S(C)(=O)=O)cc1,7.7,-6.62*,0.05,5.4,3.1
CC(C)(C)NC(=O)COC(=O)CNC(=O)c1cc(Cl)cc([N+](=O)[O-])c1,-6.4,.,.,-1.6,.
COc1cc(/C=C(/NC(=O)c2ccccc2)C(=O)Nc2ccc(O)cc2)c([N+](=O)[O-])cc1OC,-5.1,.,.,0.3,.
CSCSC1=C(C#N)C(c2ccc(Cl)cc2)C(C(C)=O)=C(C)N1 (configuration not stated),12.3,-5.5*,.,2.6,9.2
CC(C)COC(=O)Nc1nnc(SCCOc2ccccc2)s1,.,-2.44,-0.4,.,.
CC(C)Cn1c(SCC(=O)c2ccc(Cl)s2)nnc1-c1ccco1,1.2,-5.6*,1.18,4.0,5.0
CCOc1ccc(C2=NNC(c3cccs3)=Nc3ccc(OC)cc32)cc1,.,-4.9*,-0.73,.,.
COc1ccc(N(CC(=O)Nc2cccc(SC)c2)S(C)(=O)=O)cc1,-2.5,-4.78*,-0.93,1.4,-0.1
COCn1c(COc2ccc3ccccc3c2)nc2ccccc21,.,-5.34*,-2,.,.
CCN(CC)C(=O)c1sc(NC(=O)C(Sc2ccccc2)c2ccccc2)c(C(=O)OC(C)C)c1C (configuration not stated),7.7,-4.5*,-1.57,-0.4,.
O=C(CSc1nnc(Cc2cccs2)n1Cc1ccco1)Nc1cc(Cl)cc(Cl)c1,-11.0,-4.27*,-0.67,-2.4,10.8
CC1CN(S(=O)(=O)c2ccc(C(=O)Nc3nnc(-c4ccc5c(c4)CCCC5)o3)cc2)CC(C)O1 (configuration not stated),6.8,-8.4*,.,0.5,6.9
C=CCNc1nc(-c2ccccc2)c(C(=O)OCC)cc1C#N,.,-4.39*,-1.04,.,.
CCOc1ccc(NC(=O)C23CC4CC(C2)CC(c2ccccc2)(C4)C3)cc1,.,-1.87*,0,.,.
SMILES,Mac1 fbg inh,Cav32 inh,Pyk2 oligo antag,Mac1 fbg enh,Ec RNAP inh
CCOc1cc(-c2cc(-c3ccccc3)nc(N)c2C#N)ccc1O,-9.3,0.561,-3.35*,-3.4,.
Cc1nc2ccc(NC(=O)c3ccc(Cl)c([N+](=O)[O-])c3)cc2s1,-14.5,.,.,78.0,.
C/C(=N\NC(=O)c1cccc(Cl)c1)c1cccc(NC(=O)c2ccco2)c1,-14.4,-5.49*,-0.66,-5.1,.
CCCN1/C(=C2/SC(=S)N(CC)C2=O)C=Cc2ccccc21,11.4,0.191,-3.14*,4.2,.
O=C(O)c1cnc(-c2ccccc2)nc1Sc1ccccc1,.,-3.17,0.12,.,.
COc1ccc(CN(Cc2cc3cc4c(cc3[nH]c2=O)OCO4)C(=O)NC2CCCCC2)cc1,-10.0,-6.73*,-2.32,0.0,-4.8
COC(=O)C1=C(C)NC2=C(C(=O)CC(C)(C)C2)C1c1cccc(C)n1 (configuration not stated),1.9,1.25,0.77,0.4,-1.5
CCC(Cc1ccccc1)NC(=O)CCn1cccc1 (configuration not stated),13.2,-1.39,0.27,-3.1,.
COc1ccc(-n2c(SCC(=O)Nc3sc4c(c3C#N)CCCC4)nnc2-c2ccccc2OC)cc1,.,-6.31*,-2.36,.,.
COc1ccc(Cl)cc1-c1n[nH]c(=S)n1C1CCCCC1,2.0,-5*,0.19,0.3,.
CCOC(=O)Cc1c(C)nc2c(-c3ccc(OC)cc3)c(C)nn2c1C,34.1,0.257,-1.12,-2.7,.
CCC(Sc1nnnn1-c1ccccc1)C(=O)NC(C)c1ccccc1 (configuration not stated),-3.8,-4.85*,-1.78,3.3,5.1
CCOc1cc(S(=O)(=O)n2cc(-c3ccc(F)cc3)c(N)n2)cc(OCC)c1OCC,-3.4,-5.49*,-0.48,6.9,11.1
COc1cccc(Cn2cnc3c(NS(=O)(=O)c4cccc(Cl)c4Cl)c(C)c(C)cc32)c1,13.0,-5.39*,-0.44,2.4,.
COc1cccc(Nc2nc(NCC3CCCO3)c3ccccc3n2)c1 (configuration not stated),38.8,-5.66*,-2.59,-3.2,.
Cc1ccc(CNC(=O)CSc2nc3ccccc3c3nc(C)nn23)cc1,-2.4,0.00887,.,-4.4,.
Cc1ccc(OCC(O)Cn2c(=N)n(Cc3ccccc3)c3ccccc32)cc1 (configuration not stated),21.8,-5.27*,0.33,0.3,.
CCCC(=O)Nc1ccc(Cl)c(NC(=S)NC(=O)c2ccco2)c1,-6.3,.,.,1.6,.
COc1ccc(S(=O)(=O)NCCc2c(C)nn(C)c2Oc2ccccc2)cc1,9.2,-1.63,-1.55,1.2,.
COc1cccc(Cn2cnc3c(NS(=O)(=O)c4cc(Cl)ccc4Cl)c(C)c(C)cc32)c1,18.0,-5.44*,-0.73,-2.3,.
CCOC(=O)c1ccc(N2C(=O)c3n[nH]c(C)c3C2c2ccc(OC)cc2OC)cc1 (configuration not stated),.,0.816,-3.17*,.,.
COC(=O)c1cc(NC(=O)c2ccc(Cn3cc(Cl)cn3)o2)cc(C(=O)OC)c1,-2.9,0.341,-2.57,76.1,-0.4
CCCCCCSc1nc(O)c(C2OC(=O)c3c2ccc(OC)c3OC)c(=O)n1-c1ccccc1 (configuration not stated),1.5,-0.842,-0.64,3.3,.
COc1ccc(-c2nnc(SCC(=O)Nc3cc(F)ccc3C)o2)cc1,12.1,-5.6*,.,-4.6,3.7
CC1Cc2ccccc2N1C(=O)CSc1nnc2c(n1)[nH]c1ccc(F)cc12 (configuration not stated),.,-5.94*,-0.7,.,.
CCC(=O)N1CCN(c2nc3ccccc3s2)CC1,9.0,0.967,1.76,-2.1,.

# Screens from PubChem.
